The sample as a whole holds a higher share of hits than the screen did.
RmlCD inh 1536: blocks M. tuberculosis RmlC and RmlD coupled enzymes; 160,000 tested, 0.03% active; P9WH09+P9WH11; inhibition, % at 3.6 µM; RmlC+RmlD coupled enzyme assay, percent inhibition; primary screen in compound mixtures; in the data active = inhibition mostly above about 34%, no sharp cut-off
Target sequence (P9WH09 whole entry, looked up): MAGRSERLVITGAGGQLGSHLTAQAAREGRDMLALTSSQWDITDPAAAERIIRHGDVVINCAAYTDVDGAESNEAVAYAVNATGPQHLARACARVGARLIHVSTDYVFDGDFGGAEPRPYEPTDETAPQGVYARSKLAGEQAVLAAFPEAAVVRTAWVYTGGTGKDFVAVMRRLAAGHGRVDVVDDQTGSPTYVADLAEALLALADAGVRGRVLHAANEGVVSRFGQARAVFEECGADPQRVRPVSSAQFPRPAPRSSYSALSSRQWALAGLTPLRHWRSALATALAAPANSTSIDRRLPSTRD
Target sequence (P9WH11 whole entry, looked up): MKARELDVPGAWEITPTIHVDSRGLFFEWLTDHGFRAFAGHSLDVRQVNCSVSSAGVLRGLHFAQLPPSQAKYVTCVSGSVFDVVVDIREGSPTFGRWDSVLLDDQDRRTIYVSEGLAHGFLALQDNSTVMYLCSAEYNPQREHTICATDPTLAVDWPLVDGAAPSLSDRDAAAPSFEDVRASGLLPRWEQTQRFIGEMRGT
The depositor's hits bear a star.

SMILES	RmlCD inh 1536
COc1ccccc1-c1c(C)oc2c(CN3CCN(CCO)CC3)c(O)ccc2c1=O	56*
Cc1ccc(/C(N)=N/OC(=O)c2cccc(Cn3cc(C(F)(F)F)ccc3=O)c2)cc1	-3
N/C(=N\OC(=O)COc1ccc2ccccc2c1)c1cccnc1	8
COc1ccc(Oc2c(C)oc3c(CN4CCOCC4)c(O)ccc3c2=O)cc1	5
O=C(/C=C/c1cccc([N+](=O)[O-])c1)NC(=S)Nc1ccccc1C(=O)O	-6
COc1ccc(-c2cc(=NC(CC(C)C)C(=O)O)c3cc(C)ccc3o2)cc1 (stereo not given)	-9
CC1CCc2ccccc2N1C(=N)N(C)C (stereo not given)	-9
Cc1ccc(S(=O)(=O)NC(CC(C)C)C(=O)Oc2ccc3c4c(c(=O)oc3c2)CCC4)cc1 (stereo not given)	7
Oc1ccc(/C=N/N2CCN(C3c4ccccc4-c4ccccc43)CC2)cc1O	45
COc1ccc(CNC(=O)Cn2nnc(-c3ccc(NC(=O)C4CCCCC4)cc3)n2)cc1	-8
Clc1ccc(-c2cn3nc4c(nc3n2)CCCC4)cc1	-13
Nc1nc(SCC(=O)N2N=C(c3ccc(Cl)cc3)CC2c2ccco2)n[nH]1 (stereo not given)	-12
CCn1c(C)nc2cc(C(=O)N/N=C/c3ccc(OC)cc3)ccc21	4
Clc1cccc(N/N=C(\Cc2nc3ccccc3[nH]2)c2ccccc2)c1	-4
Cc1nn(-c2cccc(Cl)c2)c2nc(-c3ccncc3)cc(C(=O)N3CCOCC3)c12	28
O=C(NNC(=O)c1cc(-c2ccco2)nc2ccccc12)c1ccccc1	40
CC(C)Cn1c2c(c(O)c(C(=O)Nc3nc4ccccc4s3)c1=O)CCCC2	82*
Cc1ccc(C(=O)O)cc1N=Cc1cc(Br)cc(Br)c1O	45*
CCCc1nc(SC)[nH]c(=O)c1C	45
CCC(NC(=O)OC(C)(C)C)C(=O)Oc1ccc2c3c(c(=O)oc2c1)CCC3 (stereo not given)	7
COC(CNC(=O)c1ccc2nc(-c3ccccc3)c(-c3ccccc3)nc2c1)OC	-15
Cc1ccc(-c2nc(NC(=O)c3cc(C(C)(C)C)nn3C)sc2C)cc1Cl	5
COc1ccc(C(NC(=O)c2c(F)c(F)c(F)c(F)c2F)c2ccccc2)cc1 (stereo not given)	-11
CCn1c(C)nc2cc(C(=O)N/N=C(\C)c3ccc(N4CCOCC4)cc3)ccc21	9
Cc1ccc2nc(SCC(=O)N3CCN(c4ccccc4)CC3)[nH]c2c1	1
SMILES	RmlCD inh 1536
Cc1cc(=O)oc2cc(NS(=O)(=O)c3ccccc3)ccc12	43*
COc1ccccc1Oc1c(C)oc2c(CN3CCOCC3)c(O)ccc2c1=O	11
COc1ccc2nc(NC(=O)c3sc4nc(C)cc(C)c4c3N)sc2c1	-8
COc1ccc(N2C(=O)CSC(c3ccccc3)C2=O)cc1 (stereo not given)	5
CCCCOc1ccc(C(=O)NCC2(c3ccc(OC)cc3)CCOCC2)cc1	3
Cn1c(SCC(=O)Nc2cc(Cl)cc(Cl)c2)nnc1-c1ccc2nonc2c1	7
COc1ccc2cc3cc(C(=O)NCCN4CCN(Cc5ccccc5)CC4)oc3nc2c1	14
COc1ccc(-c2cc(=Nc3ccc(C)cc3)c3ccccc3o2)cc1	0
Cc1cccc(N(C(=O)CCC(=O)Nc2nccs2)C(C(=O)NC(C)(C)C)c2ccc(O)cc2)c1 (stereo not given)	-17
CCOc1ncccc1C(=O)OCc1cccc([N+](=O)[O-])c1	4
CCn1c(C)nc2cc(C(=O)N/N=C(\C)c3ccc(OC)cc3O)ccc21	37*
CCN(CC)C(=O)COC(=O)c1cc(-c2ccco2)nc2ccccc12	4
CCCc1nn(C)c(C(=O)Nc2ccc3ccccc3c2)c1Cl	-8
CC(C)(C)c1ccc(C(=O)NN2C(=O)CSC2=S)cc1	-7
COc1cccc(/C=C/c2nc3c(cnn3-c3ccccc3)c(=O)[nH]2)c1	35*
CCOCCCn1c(C)nc2c(c1=O)c1nc3ccccc3nc1n2CCC1=CCCCC1	1
CC(C)n1cc(/C(N)=N/O)c(=O)n(Cc2ccccc2)c1=O	-9
Cn1cccc1C1Nc2ccccc2NC2=C1C(=O)CC(C)(C)C2 (stereo not given)	15
CCOC(=O)c1sc(Nc2ccc(F)cc2)nc1C	-12
COc1ccc(-c2cc(C(F)(F)F)n3ncc(C(=O)Nc4c(C)n(C)n(-c5ccccc5)c4=O)c3n2)cc1	3
O=C(Nc1ccc(OC(F)(F)F)cc1)c1ccc(S(=O)(=O)N2CCOCC2)o1	-8
O=C(COC(=O)c1ccc([N+](=O)[O-])o1)Nc1cccc2ccccc12	-4
CCc1ccc(-c2cn3c(n2)SCC3)cc1	4
COC(=O)C1CCN(Cc2ccc(OCCCN3CCN(c4ccc([N+](=O)[O-])cc4)CC3)cc2)CC1	-12
C=CCNC(=O)COC(=O)c1ccc(Sc2nncn2C)c([N+](=O)[O-])c1	-12
CN(C)CC(CCC(CN(C)C)C(=O)c1ccccc1)C(=O)c1ccccc1 (stereo not given)	-10
O=C(/C(=N/N=C/c1ccc(O)c(O)c1)c1ccccc1)c1ccccc1	25
CC(C)Oc1ccc2c3c(c(=O)oc2c1)CCC3	-14
COc1ccccc1N(CC(O)Cn1ccnc1C)S(=O)(=O)c1ccc(C)cc1 (stereo not given)	8

Assay outcomes deposited in PubChem BioAssay by PCMD.
